Results from PubChem BioAssay (NCI).
About 79,000 compounds went through this panel and 15% of them were active in at least one assay; those are over-represented in the sample as a whole. Cut-off read from the data, not from the text of the source: active = growth inhibition above about 70%; inactive = the rest.

Key:
[1] = NCI Yeast Anticancer Drug Screen. Data for the rad50 strain (AID 155);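 note: 0% = growth of vehicle-only cultures of the same strain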; settings: S. cerevisiae rad50 strain growth inhibition; at 50.0 µM; hits give high values
Procedure, shortened: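 Cells are treated with compound, grown, and their growth is then scored against vehicle-only cultures of the same repair-deficient yeast strain.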

[2] = NCI Yeast Anticancer Drug Screen. Data for the mec2-1 strain (AID 157); settings: S. cerevisiae mec2-1 strain, at 50.0 µM, hits give high values
Procedure, shortened: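 Cells of the genetically defined mec2-1 yeast strain are incubated with test compound. Inhibition of growth is calculated against vehicle-treated controls.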

[3] = NCI Yeast Anticancer Drug Screen. Data for the sgs1 mgt1 strain (AID 161);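 note: 0% = growth of cultures given vehicle only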; settings: S. cerevisiae sgs1 mgt1 strain, at 50.0 µM, hits give high values
Procedure, shortened: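 Read-out: growth inhibition vs vehicle controls. Cells: mutant yeast strain deficient in DNA damage repair.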

[4] = NCI Yeast Anticancer Drug Screen. Data for the cln2 rad14 strain (AID 165);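 note: 0% = growth equal to vehicle treated cultures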; settings: S. cerevisiae cln2 rad14 strain, at 50.0 µM, hits give high values
Procedure, shortened: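 The screen exposed genetically defined yeast (cln2 rad14) to test compounds and scored growth inhibition relative to vehicle-treated controls.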

[5] = NCI Yeast Anticancer Drug Screen. Data for the bub3 strain (AID 167); settings: S. cerevisiae bub3 mutant strain, at 50.0 µM, hits give high values
Procedure, shortened: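 Part of a panel of yeast mutants defective in DNA damage repair or cell cycle regulation. Each strain is grown with compound, and inhibition is calculated relative to solvent-treated cultures.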

[6] = NCI Yeast Anticancer Drug Screen. Data for the mlh1 rad18 strain (AID 175); settings: S. cerevisiae mlh1 rad18 strain growth inhibition; at 50.0 µM; hits give high values
Procedure, shortened: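 Compound-treated yeast growth, normalised to vehicle controls. Strain bears defined DNA repair mutations.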

Measured: growth inhibition

S=C(Oc1ccccc1)Oc1ccc2ccccc2c1
inactive: [1] 9.7% | [2] -6.8% | [3] -9.7% | [4] -6.55% | [5] 15.3% | [6] -11.6%

COc1ccc(C)c2c1CCCC2
inactive: [1] -8.6% | [2] 9.75% | [3] -5.05% | [4] -60.2% | [5] -6.8% | [6] -14.5%

N/N=C(\Cc1ccccc1)NN=C(N)N
inactive: [1] 13.6% | [2] -11.2% | [3] 14.8% | [4] 20.1% | [5] -9.45% | [6] 20.3%

C=CCC(OC(C)=O)c1cccc(OC)c1OC (stereo not given)
inactive: [1] 3.7% | [2] 7.2% | [3] -9.45% | [4] -48.7% | [5] -3.25% | [6] -5.3%

CNC(=O)OCCCCCCCCCCOC(=O)NC
inactive: [1] 2.8% | [2] -0.1% | [3] 6.2% | [4] -23.7% | [5] -17.9% | [6] 4.65%

COc1cccc(/C=C/S(=O)(=O)Cc2ccccc2)c1OC
inactive: [1] 9.7% | [2] 4.85% | [3] 4.85% | [4] 23.4% | [5] 7.4% | [6] 26.1%

C(=C\c1cccc2ccccc12)/c1ccc(-c2ccccc2)cc1
inactive: [1] -5.9% | [2] -45% | [3] -0.75% | [4] 12.1% | [5] -3.45% | [6] 5.75%

COc1ccccc1OCC(=O)O
inactive: [1] 23.6% | [2] 0.2% | [3] -17.8% | [4] -24.9% | [5] -11.9% | [6] 23.2%

CC(C)C(C(=O)O)N(CC1(O)OCC(O)C(O)C1O)N=O (stereo not given)
inactive: [1] -0.2% | [2] -18.4% | [3] -2.85% | [4] 0.1% | [5] -11.1% | [6] -12.9%

COc1ccc(C2C3=C(COC3=O)OC(C)(C)Oc3cc4c(cc32)OCO4)cc1 (stereo not given)
inactive: [1] -3% | [2] 0.85% | [3] 13.7% | [4] 6.5% | [5] 36.1% | [6] -19.9%

COc1cc2ccc3c4cc(OC)c(OC(C)C)cc4cnc3c2cc1OC
inactive: [1] -48.9% | [2] -15.3% | [3] -0.9% | [4] 29.6% | [5] -10.5% | [6] -4.45%

O=C1OC(=O)C2C1C1c3ccccc3C2(O)c2ccccc21 (stereo not given)
inactive: [1] -1.8% | [2] -17.9% | [3] 0.2% | [4] 2.95% | [5] 6.1% | [6] -0.6%

O=C(CSc1nnc(Cc2ccccc2)o1)Nc1cccc([N+](=O)[O-])c1
inactive: [1] 20.6% | [2] 5.1% | [3] 12.1% | [4] -10.3% | [5] -8.4% | [6] -17%

COc1cc([N+](=O)[O-])c2nccc(C)c2c1
inactive: [1] 13.1% | [2] 6.1% | [3] -0.6% | [4] -5.05% | [5] -5.1% | [6] 18.6%

CCc1c(C)nc2cc(-c3cc(C)n4c(=O)c(CC)c(C)nc4c3)cc(C)n2c1=O
inactive: [1] 1.6% | [2] 9.95% | [3] -12.7% | [4] 1.2% | [5] 3.2% | [6] 3.95%

CCC(CC)C(=O)OCCOCCOCCOC(=O)C(CC)CC
inactive: [1] -9.3% | [2] -16.8% | [3] -2.15% | [4] 6.8% | [5] -3.35% | [6] 1%

Cc1cc(Br)c[nH]c1=O
inactive: [1] -4.75% | [2] -7.7% | [3] -3.65% | [4] -20.2% | [5] -29.1% | [6] 5.05%

O=C(N=C1[Se]C(=Nc2ccccc2)C(=Nc2ccccc2)N1c1ccc(Cl)cc1)c1ccccc1
inactive: [1] -13.8% | [2] -10.4% | [3] -27.1% | [4] -22.9% | [5] -9.25% | [6] -21.4%

CCCC1(CCC)NC(=O)N(CC(N)=O)C1=O
inactive: [1] 7.45% | [2] 0.1% | [3] -9.5% | [4] -20.6% | [5] -9.1% | [6] 16.1%

Cc1ccc(Nc2nc(NS(=O)(=O)c3cc(C)c(Cl)cc3S)n(C)n2)cc1
inactive: [1] -15.1% | [2] -33.5% | [3] -29.7% | [4] -7.1% | [5] -32.9% | [6] -21.8%
